# Several values for one entry are separate records, joined by “and”; a condition that tells them apart may be missing. Identical values can stand only once. Results filed as inconclusive are left out. Entries that show only a call come without a potency. Activity calls are given as the source filed them. Unless noted, calls follow the shape of the full dose curve.
# Experiments:
# [1] = biological target: Cytochrome P450 2D6 (Homo sapiens) (UniProt P10635); assay: Cytochrome P450 family 2 subfamily D member 6 (CYP2D6) small molecule antagonists: luciferase biochemical (cell-free) qHTS assay (AID 1645840; active = well fitted curve in the direction sought with a large enough effect in the repeat runs; an effect the other way counts as inactive or inconclusive; also: nearly all actives have a fitted effect of over 55% in size; also: potency is read from the fitted curve at half-maximal effect)
# Sequence of Cytochrome P450 2D6 (Homo sapiens) (P10635 whole entry, looked up): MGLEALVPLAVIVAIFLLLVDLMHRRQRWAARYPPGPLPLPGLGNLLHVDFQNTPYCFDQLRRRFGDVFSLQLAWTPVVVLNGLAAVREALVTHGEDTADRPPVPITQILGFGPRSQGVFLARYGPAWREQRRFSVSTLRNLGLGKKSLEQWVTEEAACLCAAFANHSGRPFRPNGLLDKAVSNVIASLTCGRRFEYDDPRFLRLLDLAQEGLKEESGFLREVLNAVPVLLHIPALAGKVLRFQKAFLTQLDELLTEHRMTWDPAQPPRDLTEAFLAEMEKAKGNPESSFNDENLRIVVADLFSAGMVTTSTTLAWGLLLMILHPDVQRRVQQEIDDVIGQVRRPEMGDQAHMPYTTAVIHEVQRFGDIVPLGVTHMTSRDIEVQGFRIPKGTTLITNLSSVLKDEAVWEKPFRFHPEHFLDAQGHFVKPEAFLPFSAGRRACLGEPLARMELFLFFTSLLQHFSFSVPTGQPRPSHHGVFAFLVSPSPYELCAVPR
# How it was run: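 P450-Glo CYP2D6 system: proluciferin substrate converted by enzyme to luciferin, read by luminescence proportional to activity. Enzyme-substrate mix with compound 10 min at room temperature, then NADPH regeneration 1 h before detection reagent.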
# [2] = biological target: Cytochrome P450 2C9 (Homo sapiens) (UniProt P11712); assay: Cytochrome P450 family 2 subfamily C member 9 (CYP2C9) small molecule antagonists: luciferase biochemical (cell-free) qHTS assay (AID 1645842; active = well fitted curve in the direction sought with a large enough effect in the repeat runs; an effect the other way counts as inactive or inconclusive; also: nearly all actives have a fitted effect of over 55% in size; also: potency is read from the fitted curve at half-maximal effect)
# Sequence of Cytochrome P450 2C9 (Homo sapiens) (P11712 whole entry, looked up): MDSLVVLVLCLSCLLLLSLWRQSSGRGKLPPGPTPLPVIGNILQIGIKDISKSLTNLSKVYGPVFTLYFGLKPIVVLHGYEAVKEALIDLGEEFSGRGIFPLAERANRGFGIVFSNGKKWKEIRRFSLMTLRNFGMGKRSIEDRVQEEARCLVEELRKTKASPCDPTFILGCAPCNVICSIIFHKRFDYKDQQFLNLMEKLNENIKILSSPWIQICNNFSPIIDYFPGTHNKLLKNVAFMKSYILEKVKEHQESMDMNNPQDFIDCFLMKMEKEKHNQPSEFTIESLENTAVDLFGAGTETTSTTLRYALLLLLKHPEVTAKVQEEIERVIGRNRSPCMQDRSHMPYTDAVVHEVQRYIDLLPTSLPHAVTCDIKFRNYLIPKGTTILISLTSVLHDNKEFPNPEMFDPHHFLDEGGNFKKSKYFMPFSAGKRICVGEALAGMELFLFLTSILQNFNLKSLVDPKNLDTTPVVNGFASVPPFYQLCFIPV
# How it was run: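 P450-Glo CYP2C9 system: proluciferin substrate with enzyme in mix containing 0.4% BSA, 10 min at room temperature, then NADPH regeneration solution added and incubated 1 h at 37C. Detection reagent stopped reaction; luminescence read after 20 min as RLU.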
# [3] = Cytotoxicity counterscreen for inhibitors of SARS-CoV-2 cell entry (AID 1645845); also: nearly all actives have a fitted effect of over 50% in size; also: potency is read from the fitted curve at half-maximal effect
# How it was run: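 ATP-content luminescence (ATPLite 1step, 15 min RT) read after 48 h compound exposure of Expi293F cells stably expressing human ACE2; normalized to cells-only wells and media-only wells.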
# [4] = Primary qHTS to identify inhibitors of SARS-CoV-2 cell entry (AID 1645846); settings: activity change, negative = inhibition: at 57.1 µM (top of the series) unless noted; also: nearly all actives have a fitted effect of over 45% in size; also: potency is read from the fitted curve at half-maximal effect
# How it was run: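 Luminescence readout (Bright-Glo luciferase) 48 h after pseudoparticle addition. HEK293-ACE2 cells, 1500/well; compound pre-incubation 1 h; Normalized to spike PP and bald PP.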
# [5] = Primary qHTS for inhibitors of nuclear receptor binding SET domain protein 2 (NSD2) in an isogenic RCH-ACV NSD2 p.E1099K mutant (9B) (AID 1645876; active = well fitted curve in the direction sought with a large enough effect; an effect the other way counts as inactive or inconclusive; also: nearly all actives have a fitted effect of over 70% in size; also: potency is read from the fitted curve at half-maximal effect)
# [6] = Primary qHTS for inhibitors of nuclear receptor binding SET domain protein 2 (NSD2) in an RCH-ACV wild type WT cells (2C) (AID 1645877; active = well fitted curve in the direction sought with a large enough effect; an effect the other way counts as inactive or inconclusive; also: nearly all actives have a fitted effect of over 70% in size; also: potency is read from the fitted curve at half-maximal effect)
# [7] = biological target: Catechol O-methyltransferase (Homo sapiens) (UniProt P21964); assay: Confirmatory Screen for Target Class Profiling of Small Molecule Inhibitors of Methyltransferases (AID 1745852); settings: MTase-Glo luminescence, SAH detection, recombinant enzyme; measured here: COMT max response; stronger effect = lower value; also: potency is read from the fitted curve at half-maximal effect
# Sequence of Catechol O-methyltransferase (Homo sapiens) (P21964 whole entry, looked up): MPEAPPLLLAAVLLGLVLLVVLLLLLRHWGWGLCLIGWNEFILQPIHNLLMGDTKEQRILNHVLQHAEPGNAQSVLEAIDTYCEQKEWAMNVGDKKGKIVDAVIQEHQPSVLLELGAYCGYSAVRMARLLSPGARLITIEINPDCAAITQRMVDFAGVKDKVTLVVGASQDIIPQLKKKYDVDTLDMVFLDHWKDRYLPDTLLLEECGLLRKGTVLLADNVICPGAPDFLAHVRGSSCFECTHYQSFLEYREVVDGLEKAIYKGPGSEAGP
# [8] = biological target: Guanidinoacetate N-methyltransferase (Homo sapiens) (UniProt Q14353); assay: as above; settings: MTase-Glo luminescence, SAH detection, recombinant enzyme; activity change, negative = inhibition: at 57.3 µM (top of the series)
# [9] = VSVG counterscreen qHTS to identify inhibitors of SARS-CoV-2 cell entry (AID 1645847); also: potency is read from the fitted curve at half-maximal effect; nearly all actives have a fitted effect of over 65% in size
# How it was run: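 HEK293-ACE2 cells (Expi293F stably expressing human ACE2) were pretreated with compound for 1 h at 37 °C, then infected with MLV-based VSV-G pseudotyped particles for 48 h. Luciferase luminescence was normalized to VSV-G PP and bald PP wells.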
# [10] = biological target: Cytochrome P450 3A4 (Homo sapiens) (UniProt P08684); assay: Cytochrome P450 family 3 subfamily A member 4 (CYP3A4) small molecule antagonists: luciferase qHTS assay (AID 1645841; active = well fitted curve in the direction sought with a large enough effect in the repeat runs; an effect the other way counts as inactive or inconclusive; also: nearly all actives have a fitted effect of over 45% in size; also: potency is read from the fitted curve at half-maximal effect)
# Sequence of Cytochrome P450 3A4 (Homo sapiens) (P08684 whole entry, looked up): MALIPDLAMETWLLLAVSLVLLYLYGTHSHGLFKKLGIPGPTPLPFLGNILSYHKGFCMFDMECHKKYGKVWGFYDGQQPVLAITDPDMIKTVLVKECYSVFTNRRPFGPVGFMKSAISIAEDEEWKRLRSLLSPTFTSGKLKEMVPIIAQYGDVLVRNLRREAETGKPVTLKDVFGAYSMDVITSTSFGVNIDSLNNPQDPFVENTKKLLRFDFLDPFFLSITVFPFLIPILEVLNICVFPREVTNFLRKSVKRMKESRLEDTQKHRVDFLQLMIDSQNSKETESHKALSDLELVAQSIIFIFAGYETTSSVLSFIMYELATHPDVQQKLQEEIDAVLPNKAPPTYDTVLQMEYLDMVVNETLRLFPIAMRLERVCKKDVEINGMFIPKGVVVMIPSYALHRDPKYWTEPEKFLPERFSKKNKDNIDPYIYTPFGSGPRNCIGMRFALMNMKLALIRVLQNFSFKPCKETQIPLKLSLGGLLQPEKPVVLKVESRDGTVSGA
# How it was run: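 Luminescent CYP3A4 activity readout: compounds plus enzyme-substrate mix 10 min at room temperature, reaction started with NADPH regenerating system for 1 h, stopped with detection reagent, read after 20 min. Ketoconazole served as control.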
# [11] = A High-Content qHTS Against Drug Library for the Identification of Small Molecules that Inhibit DYT1 Early Onset Primary Dystonia-Associated Cell Pathology (AID 1645839)
# How it was run: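 High-content imaging quantified EGFP-TorsinA mislocalization in HEK293-derived cells inducibly expressing DYT1 mutant torsinA, after 48 h exposure to compound given together with tetracycline induction. Cell count served as a toxicity channel alongside %pathology.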
structure (smiles),measurement,setting,value
O=C(O)c1ccccn1,Potency,[1],inactive
same,Potency,[2],inactive
same,Potency,[3],inactive
same,"activity change, negative = inhibition",[4],-3.73%
CC(C)N(CCNC(=O)CN1CCCC1=O)C(C)C,Potency,[1],inactive
same,Potency,[2],inactive
same,Potency,[5],inactive
same,Potency,[6],inactive
COc1cc(N2CCC(N3CCN(C)CC3)CC2)ccc1Nc1ncc(Cl)c(Nc2ccccc2S(=O)(=O)C(C)C)n1,Potency,[3],31.6 µM (active)
Cc1[nH]nc2ccc(-c3cncc(OC[C@@H](N)Cc4c[nH]c5ccccc45)c3)cc12,Potency,[1],3.79 µM (active)
same,Potency,[2],674 nM (active)
same,Potency,[5],145 nM (active) and 235 nM (active)
same,Potency,[6],81.7 nM (active) and 132 nM (active)
same,activity,[7],-31.1%
same,Potency,[8],30.4 µM (active)
CCOc1ccn(-c2ccc(F)cc2)c(=O)c1C(=O)Nc1ccc(Oc2ccnc(N)c2Cl)c(F)c1,Potency,[3],inactive
O=C(Nc1ccncc1)C(=O)c1cn(Cc2ccc(Cl)cc2)c2ccccc12,Potency,[1],inactive
same,Potency,[3],inactive
same,"activity change, negative = inhibition",[4],-75.6%
same,Potency,[9],0.961 µM (active)
same,Potency,[5],0.263 µM (active)
same,Potency,[6],0.235 µM (active)
O=C(O)c1ccccc1O,Potency,[1],inactive
same,Potency,[10],inactive
same,Potency,[2],inactive
Oc1ccc2c3c1O[C@H]1[C@@H](O)C=C[C@H]4[C@@H](C2)NCC[C@@]341,Potency,[11],inactive
same,Potency,[5],28.1 µM (active)
same,Potency,[6],39.7 µM (active)
Nc1ccc([N+](=O)[O-])cc1,Potency,[1],inactive
O=[N+]([O-])c1c2ccccc2cc2ccccc12,Potency,[1],inactive
same,Potency,[6],inactive
O=C(O)[C@H](Cc1c[nH]c2ccccc12)N1C(=O)c2ccccc2C1=O,Potency,[3],inactive
OCCC#Cc1nc(-c2ccc(F)cc2)c(-c2ccncc2)n1CCCc1ccccc1,Potency,[3],inactive
CN1C(=O)C(Cc2c[nH]c3ccccc23)NC1=S (stereo not drawn),Potency,[3],inactive
CN[C@@H](C)[C@H](O)c1ccccc1,Potency,[11],inactive
same,Potency,[1],inactive
same,Potency,[5],inactive
same,Potency,[6],inactive
CC(C)c1ccccc1Cc1cc(C(=O)Nc2ccc(S(=O)(=O)c3ccccc3C(C)(C)C)cc2)c(O)c(O)c1O,Potency,[3],inactive
C[C@]12COC(=O)C[C@@H]1CC[C@@H]1[C@H]2CC[C@@]2(C)[C@H]1CC[C@]2(C)O,Potency,[1],inactive
Nc1c(Cl)c(Cl)c(Cl)c(Cl)c1Cl,Potency,[11],inactive
same,Potency,[1],inactive
same,Potency,[5],inactive
same,Potency,[6],inactive
CC(C)(C)NC[C@H](O)c1ccc(O)cc1Cl,Potency,[11],inactive
same,Potency,[1],inactive
same,Potency,[5],inactive
same,Potency,[6],inactive
Nc1ccc(Sc2ccc(N)cc2)cc1,Potency,[1],24.5 µM (active)
same,Potency,[2],920 nM (active)
same,Potency,[6],34.4 µM (active)
O=C(N[C@@H](COc1ccc2[nH]c(=O)[nH]c2c1)c1ccccc1)c1cccn(Cc2ccc(F)c(F)c2)c1=O,Potency,[1],4.25 µM (active)
same,Potency,[2],239 nM (active)
same,Potency,[3],inactive
same,Potency,[5],1.63 µM (active)
same,Potency,[6],4.17 µM (active)
CC(C)(N)C(=O)N[C@H](COCc1ccccc1)C(=O)N1CCC2(CC1)CN(S(C)(=O)=O)c1ccccc12,Potency,[3],inactive
O=C(NCCS(=O)(=O)c1ccc(C(F)(F)F)cn1)c1ccc(Cl)cc1,Potency,[3],inactive
O=C1C(I)=CC(=C(c2cc(I)c(O)c(I)c2)c2ccccc2C(=O)O)C=C1I,Potency,[1],9.77 µM (active)
same,Potency,[2],3090 nM (active)
same,Potency,[5],inactive
same,Potency,[6],inactive
O=C(Nc1cccnc1)N1CCC(Cc2cccc(Oc3ccc(C(F)(F)F)cn3)c2)CC1,Potency,[3],20 µM (active)
Nc1ccc(N=Nc2ccccc2)cc1,Potency,[1],41.1 µM (active)
same,Potency,[2],9200 nM (active)
same,Potency,[5],6.11 µM (active)
same,Potency,[6],6.86 µM (active)
Nc1ccc(Cl)cc1N,Potency,[1],25.9 µM (active)
same,Potency,[10],7.96 µM (active)
CCC(=O)O[C@@H]1C=C2CCC3C(CCC4(C)C3CC[C@@H]4OC(=O)CC)C2CC1 (stereo partly drawn),Potency,[11],inactive
same,Potency,[2],19500 nM (active)
same,Potency,[3],inactive
same,Potency,[5],inactive
O=c1[nH]c2ccc(Cl)cc2c(N[C@@H]2CN3CCC2CC3)c1-c1nc2ccccc2[nH]1,Potency,[1],1.69 µM (active) and 2.39 µM (active)
same,Potency,[2],10.7 µM (active) and 8.49 µM (active)
same,"activity change, negative = inhibition",[4],-97.1%
same,Potency,[5],64.9 nM (active) and 83.3 nM (active)
same,Potency,[6],51.5 nM (active) and 83.3 nM (active)
COc1ccc(OC)c(-c2nnc3ccc(-c4ccc(OC)c(O[C@@H]5CCOC5)c4)nn23)c1,Potency,[3],inactive
Cc1cc2c(F)c(Oc3ncnn4cc(OC[C@@H](C)O)c(C)c34)ccc2[nH]1,Potency,[3],inactive
Clc1ccc(C(c2ccc(Cl)cc2)n2cc[n+](CC(OCc3ccc(Cl)cc3Cl)c3ccc(Cl)cc3Cl)c2)cc1 (stereo not drawn),Potency,[3],31.6 µM (active)
C[C@@H]1CN(CC(=O)Nc2ccc3c(c2)Cc2cccc(-c4cc(=O)cc(N5CCOCC5)o4)c2S3)C[C@H](C)O1,Potency,[3],14.1 µM (active)
CS(=O)(=O)Oc1ccc2c(NC(N)=O)c(C(=O)c3ccc(Cl)cc3Cl)oc2c1,Potency,[4],inactive
CC[N+](C)(CC)CCOC(=O)C(O)(c1ccccc1)C1CCCCC1 (stereo not drawn),Potency,[4],inactive
CC1(C)CCC(c2ccc(Cl)cc2)=C(CN2CCN(c3ccc(C(=O)NS(=O)(=O)c4ccc(N[C@H](CCN5CCOCC5)CSc5ccccc5)c(S(=O)(=O)C(F)(F)F)c4)cc3)CC2)C1,Potency,[3],inactive
same,Potency,[4],inactive
Fc1cc(-c2cccc3ncc(-c4cnn(C5CCNCC5)c4)nc23)cc(F)c1CN1CCOCC1,Potency,[3],31.6 µM (active)
same,Potency,[4],12.6 µM (active)

# Source: PubChem BioAssay (NCATS)
